Measured values taken from PubChem BioAssay (EPA / NIEHS).
Results filed as inconclusive are left out. Calls of active or inactive are those of the source. The calls were made as follows, unless noted: active = hit-call score of the fitted dose curve at least 0.9, where 1 is the maximum; inactive = score below 0.9.

Columns and labels:
[1] = molecular target: human RAR-related Orphan Receptor gamma (RORg), RORC (gene 6097) (UniProt P51449); experiment: ATG_RORg_TRANS: Attagene TRANS-FACTORIAL HepG2 Assay for human RAR-related Orphan Receptor gamma (RORg) (AID 2283011; active = hit-call score of the fitted dose curve at least 0.9, where 1 is the maximum)
Chain of human RAR-related Orphan Receptor gamma (RORg), RORC (gene 6097) (P51449 whole entry, looked up, the tested form may be a part): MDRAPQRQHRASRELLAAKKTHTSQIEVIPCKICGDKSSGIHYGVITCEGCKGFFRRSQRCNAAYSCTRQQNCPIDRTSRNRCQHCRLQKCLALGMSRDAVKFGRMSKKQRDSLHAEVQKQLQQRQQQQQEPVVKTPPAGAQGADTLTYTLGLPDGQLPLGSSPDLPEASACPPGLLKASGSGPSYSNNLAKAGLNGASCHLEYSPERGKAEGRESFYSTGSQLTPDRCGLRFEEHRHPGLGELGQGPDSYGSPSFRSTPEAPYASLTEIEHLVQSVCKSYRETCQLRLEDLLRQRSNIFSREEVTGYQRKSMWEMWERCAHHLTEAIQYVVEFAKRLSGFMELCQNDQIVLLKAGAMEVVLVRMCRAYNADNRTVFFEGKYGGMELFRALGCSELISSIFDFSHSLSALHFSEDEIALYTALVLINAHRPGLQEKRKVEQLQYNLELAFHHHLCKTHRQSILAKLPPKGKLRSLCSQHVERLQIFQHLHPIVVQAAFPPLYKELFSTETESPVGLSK
Summary of the method: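 Activity is scored as increase in GAL4-UAS reporter mRNA over DMSO, detected by fluorescent RT-PCR and capillary electrophoresis in HepG2 cells transiently expressing a RORg-Gal4 chimera, 24 h after dosing.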

[2] = molecular target: Retinoic acid receptor RXR-alpha (Homo sapiens) (UniProt P19793); experiment: ATG_RXRa_TRANS: Attagene TRANS-FACTORIAL HepG2 Assay for human Retinoid X Receptor alpha (RXRa) (AID 2283012; active = hit-call score of the fitted dose curve at least 0.9, where 1 is the maximum)
Chain of Retinoic acid receptor RXR-alpha (Homo sapiens) (P19793 whole entry, looked up, the tested form may be a part): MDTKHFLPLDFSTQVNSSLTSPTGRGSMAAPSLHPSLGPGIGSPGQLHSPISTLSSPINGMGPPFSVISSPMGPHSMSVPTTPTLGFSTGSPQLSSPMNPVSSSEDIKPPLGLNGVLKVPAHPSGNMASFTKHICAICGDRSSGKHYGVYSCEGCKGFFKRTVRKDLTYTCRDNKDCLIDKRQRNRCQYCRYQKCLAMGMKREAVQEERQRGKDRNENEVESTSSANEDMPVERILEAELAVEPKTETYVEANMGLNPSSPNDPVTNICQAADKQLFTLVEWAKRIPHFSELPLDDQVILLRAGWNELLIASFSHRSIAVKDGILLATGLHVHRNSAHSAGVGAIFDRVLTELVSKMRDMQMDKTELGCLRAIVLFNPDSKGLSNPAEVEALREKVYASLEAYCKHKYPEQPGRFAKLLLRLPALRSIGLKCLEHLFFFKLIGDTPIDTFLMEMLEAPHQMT
Summary of the method: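 Read-out: fluorescent reporter-transcript fragments quantified by capillary electrophoresis after RT-PCR. Transiently transfected HepG2 cells carrying GAL4-UAS reporters and NR-GAL4 chimeras were exposed to chemical for 24 h; activity scored as increase over DMSO.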

[3] = molecular target: human Retinoid X Receptor beta (RXRb), RXRB (gene 6257) (UniProt P28702); experiment: ATG_RXRb_TRANS: Attagene TRANS-FACTORIAL HepG2 Assay for human Retinoid X Receptor beta (RXRb) (AID 2283013; active = hit-call score of the fitted dose curve at least 0.9, where 1 is the maximum)
Chain of human Retinoid X Receptor beta (RXRb), RXRB (gene 6257) (P28702 whole entry, looked up, the tested form may be a part): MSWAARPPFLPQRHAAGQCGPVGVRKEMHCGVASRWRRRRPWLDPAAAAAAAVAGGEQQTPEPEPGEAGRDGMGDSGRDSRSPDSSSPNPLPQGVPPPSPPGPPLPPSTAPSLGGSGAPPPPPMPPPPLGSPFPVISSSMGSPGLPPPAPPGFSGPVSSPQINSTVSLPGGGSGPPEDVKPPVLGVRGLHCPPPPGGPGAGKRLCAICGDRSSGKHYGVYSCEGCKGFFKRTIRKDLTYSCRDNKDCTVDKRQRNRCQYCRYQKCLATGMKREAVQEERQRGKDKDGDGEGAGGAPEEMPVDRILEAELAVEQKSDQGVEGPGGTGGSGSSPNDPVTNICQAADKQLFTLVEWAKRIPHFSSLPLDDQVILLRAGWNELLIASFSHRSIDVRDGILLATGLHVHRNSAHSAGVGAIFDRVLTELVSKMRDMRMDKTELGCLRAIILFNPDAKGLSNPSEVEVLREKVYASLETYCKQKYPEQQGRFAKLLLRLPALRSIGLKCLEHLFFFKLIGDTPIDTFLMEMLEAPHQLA
Summary of the method: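 Read-out: reporter mRNA induction via RT-PCR plus capillary electrophoresis fluorescence, analysed as signal increase relative to DMSO. Cells were human HepG2, transiently transfected with GAL4-UAS reporter constructs and chimeric receptor-Gal4 fusions, dosed for 24 h.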

[4] = read-out: E-selectin (Homo sapiens) (UniProt P16581); experiment: BSK_3C_Eselectin: BioMAP Diversity Plus: 3C Assay for Eselectin Biomarker Activity (AID 2283015); settings: primary human endothelial cells (HUVEC); actives raise or lower the signal
Summary of the method: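 Human vascular endothelium from umbilical vein is exposed to test chemicals for 24 h. E-selectin levels are read by ELISA and compared with DMSO controls.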

[5] = read-out: Interleukin-1 alpha (IL1a), IL1A (gene 3552); experiment: BSK_BE3C_IL1a: BioMAP Diversity Plus: BE3C Assay for Interleukin-1 alpha (IL1a) Biomarker Activity (AID 2283016); settings: primary human bronchial epithelial cells; actives raise or lower the signal
Summary of the method: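 ELISA read-out of IL-1a from human lung bronchial epithelial primary cells, 24 h post-dose. Gain or loss of signal fitted relative to DMSO negative control.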

[6] = read-out: Monocyte Chemoattractant Protein-1 (MCP1), CCL2 (gene 6347); experiment: BSK_3C_MCP1: BioMAP Diversity Plus: 3C Assay for Monocyte Chemoattractant Protein-1 (MCP1) Biomarker Activity (AID 2283017); settings: primary human endothelial cells (HUVEC); actives raise or lower the signal
Summary of the method: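 Endothelial cells from human umbilical vein are dosed with chemical, cultured 24 h, then assayed for MCP-1 by ELISA; both increases and decreases are modelled against DMSO controls.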

[7] = read-out: Monocyte Chemoattractant Protein-1 (MCP1), CCL2 (gene 6347); experiment: BSK_4H_MCP1: BioMAP Diversity Plus: 4H Assay for Monocyte Chemoattractant Protein-1 (MCP1) Biomarker Activity (AID 2283018); settings: primary human endothelial cells (HUVEC); actives raise or lower the signal
Summary of the method: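 HUVEC primary cells, 24 h post-dose, MCP-1 by ELISA. Gain or loss of signal fitted bidirectionally vs DMSO baseline. Cytotoxicity: SRB stain (0.1% after 10% TCA fixation), read 560 nm, parallel cultures.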

[8] = read-out: Human Leukocyte Antigen - DR isotype (HLADR), HLA-DRA (gene 3122); experiment: BSK_3C_HLADR: BioMAP Diversity Plus: 3C Assay for Human Leukocyte Antigen - DR isotype (HLADR) Biomarker Activity (AID 2283019); settings: primary human endothelial cells (HUVEC); actives raise or lower the signal
Summary of the method: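 Endothelial cells from human umbilical vein are treated with test chemical; after 24 h, HLA-DR levels are measured by ELISA. Data are fitted in both directions using DMSO as the baseline.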

[9] = read-out: Monokine induced gamma interferon (MIG), CXCL9 (gene 4283); experiment: BSK_3C_MIG: BioMAP Diversity Plus: 3C Assay for Monokine induced gamma interferon (MIG) Biomarker Activity (AID 2283021); settings: primary human endothelial cells (HUVEC); actives raise or lower the signal
Summary of the method: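 HUVEC, 3C system; 24 h chemical exposure; MIG by ELISA; bidirectional fit vs DMSO baseline.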

[10] = molecular target: human Vitamin D Receptor (VDR), VDR (gene 7421) (UniProt P11473); experiment: ATG_VDR_TRANS: Attagene TRANS-FACTORIAL HepG2 Assay for human Vitamin D Receptor (VDR) (AID 2283022; active = hit-call score of the fitted dose curve at least 0.9, where 1 is the maximum)
Chain of human Vitamin D Receptor (VDR), VDR (gene 7421) (P11473 whole entry, looked up, the tested form may be a part): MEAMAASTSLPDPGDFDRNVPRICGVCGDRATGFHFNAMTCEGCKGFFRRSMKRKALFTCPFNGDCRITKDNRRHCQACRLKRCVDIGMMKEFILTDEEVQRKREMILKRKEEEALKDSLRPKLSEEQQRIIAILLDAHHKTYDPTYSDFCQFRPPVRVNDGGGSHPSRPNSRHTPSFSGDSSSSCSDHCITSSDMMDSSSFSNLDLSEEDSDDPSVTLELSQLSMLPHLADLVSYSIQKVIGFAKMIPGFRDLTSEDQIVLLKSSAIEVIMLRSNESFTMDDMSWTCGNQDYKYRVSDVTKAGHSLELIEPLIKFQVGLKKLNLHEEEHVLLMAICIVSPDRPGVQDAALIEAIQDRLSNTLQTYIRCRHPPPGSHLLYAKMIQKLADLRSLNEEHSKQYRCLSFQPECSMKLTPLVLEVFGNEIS
Summary of the method: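 Fluorescence of labelled reporter cDNA fragments, resolved by capillary electrophoresis, gives mRNA induction after 24 h treatment of HepG2 cells carrying transfected Gal4-fusion reporter units. Activity is fitted in the positive direction with DMSO as baseline.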

[11] = read-out: Matrix Metallopeptidase 1 (MMP1), MMP1 (gene 4312); experiment: BSK_BE3C_MMP1: BioMAP Diversity Plus: BE3C Assay for Matrix Metallopeptidase 1 (MMP1) Biomarker Activity (AID 2283024); settings: primary human bronchial epithelial cells; actives raise or lower the signal
Summary of the method: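 ELISA read-out of MMP1 in human lung bronchial epithelial primary cultures, 24 h post-dose; bidirectional curve fit vs DMSO baseline, gain or loss of signal scored.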

[12] = BSK_3C_Vis: BioMAP Diversity Plus: 3C Assay for Morphology Visualization (AID 2283025); settings: primary human endothelial cells (HUVEC);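 also: fitted both ways so gain or loss versus DMSO counts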;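 as to AC50: light microscopy image of cell morphology used as background control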
Summary of the method: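 HUVEC, 3C system; light microscopy of morphology at 24 h post-dose. Bidirectional fit vs DMSO baseline. Secondary readout, background-control function.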

[13] = read-out: Pselectin, SELP (gene 6403); experiment: BSK_4H_Pselectin: BioMAP Diversity Plus: 4H Assay for Pselectin Biomarker Activity (AID 2283026); settings: primary human endothelial cells (HUVEC); actives raise or lower the signal
Summary of the method: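 HUVEC, 24 h chemical exposure; P-selectin read by ELISA. Bidirectional curve fit vs DMSO baseline; gain or loss of signal scored.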

[14] = BSK_4H_SRB: Viability Assessment in the BioMAP Diversity Plus: 4H Assay (AID 2283027); settings: primary human endothelial cells (HUVEC);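 also: cells exposed to compound for 24 h before staining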;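 as to AC50: curves fitted both ways versus DMSO so AC50 may be loss or gain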
Summary of the method: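 Cytotoxicity readout: sulforhodamine B (0.1%) staining of total protein after 10% TCA fixation, measured at 560 nm in human umbilical vein endothelium at 24 h. DMSO set the baseline; fitting was bidirectional.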

[15] = BSK_BE3C_SRB: Viability Assessment in the BioMAP Diversity Plus: BE3C Assay (AID 2283028); settings: primary human bronchial epithelial cells;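 as to AC50: fitted both ways so AC50 may mark signal gain or loss versus DMSO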
Summary of the method: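 Overt cytotoxicity was assessed as total protein in confluent human primary bronchial epithelial cultures 24 h after chemical addition, using 0.1% sulforhodamine B staining read at 560 nm.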

[16] = read-out: Thrombomodulin, THBD (gene 7056); experiment: BSK_3C_Thrombomodulin: BioMAP Diversity Plus: 3C Assay for Thrombomodulin Biomarker Activity (AID 2283029); settings: primary human endothelial cells (HUVEC); actives raise or lower the signal
Summary of the method: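 HUVEC, 3C conditions; compound 24 h; thrombomodulin by ELISA; bidirectional curve fit vs DMSO baseline; parallel SRB total-protein staining for cytotoxicity.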

[17] = read-out: Urokinase-type plasminogen activator receptor (uPAR), PLAUR (gene 5329); experiment: BSK_4H_uPAR: BioMAP Diversity Plus: 4H Assay for Urokinase-type plasminogen activator receptor (uPAR) Biomarker Activity (AID 2283030); settings: primary human endothelial cells (HUVEC); actives raise or lower the signal
Summary of the method: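 Chemicals are dosed onto human vascular endothelial primary cells (umbilical vein). After 24 h, uPAR is read by ELISA. Gain or loss of signal is fitted relative to DMSO.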

[18] = BSK_3C_SRB: Viability Assessment in the BioMAP Diversity Plus: 3C Assay (AID 2283023); settings: primary human endothelial cells (HUVEC);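 also: cells read 24 h after compound dosing; fitted both ways against DMSO so a hit may be signal rise or drop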
Summary of the method: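 Cells were dosed with chemical, cultured 24 h, fixed with 10% TCA, stained with 0.1% SRB and read at 560 nm. Human umbilical vein endothelium was used; DMSO served as negative control and baseline.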

[19] = read-out: Interleukin-8 (IL8), CXCL8 (gene 3576); experiment: BSK_3C_IL8: BioMAP Diversity Plus: 3C Assay for Interleukin-8 (IL8) Biomarker Activity (AID 2283020); settings: primary human endothelial cells (HUVEC); actives raise or lower the signal
Summary of the method: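 HUVEC, 3C stimulation; 24 h compound exposure; IL-8 read by ELISA; gain or loss of signal fitted relative to DMSO control.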

Measured: AC50

Chain of E-selectin (Homo sapiens) (P16581 whole entry, looked up): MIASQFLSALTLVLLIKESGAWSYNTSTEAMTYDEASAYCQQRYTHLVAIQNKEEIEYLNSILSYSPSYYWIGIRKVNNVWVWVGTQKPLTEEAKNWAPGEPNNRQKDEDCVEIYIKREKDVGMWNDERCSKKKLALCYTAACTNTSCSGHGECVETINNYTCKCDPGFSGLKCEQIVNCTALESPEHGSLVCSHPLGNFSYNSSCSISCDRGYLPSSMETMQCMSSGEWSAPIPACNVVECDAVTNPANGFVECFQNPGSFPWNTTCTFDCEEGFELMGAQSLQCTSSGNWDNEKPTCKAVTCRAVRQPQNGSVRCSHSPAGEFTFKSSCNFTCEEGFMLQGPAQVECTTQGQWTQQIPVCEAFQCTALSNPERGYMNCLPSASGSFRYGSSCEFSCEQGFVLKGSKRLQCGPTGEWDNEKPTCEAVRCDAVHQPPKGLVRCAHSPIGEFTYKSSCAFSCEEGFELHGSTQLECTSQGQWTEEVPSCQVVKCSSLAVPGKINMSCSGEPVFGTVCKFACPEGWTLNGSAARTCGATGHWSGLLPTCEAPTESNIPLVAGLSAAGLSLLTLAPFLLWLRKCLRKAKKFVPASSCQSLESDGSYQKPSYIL

CCOC(=O)COc1cc(-c2nn(C)c(OC(F)F)c2Cl)c(F)cc1Cl
inactive: [1] | [2] | [3] | [4] | [5] | [6] | [8] | [9] | [10] | [11] | [12] | [14] | [15] | [16] | [17]
active: [7] 10.1 µM | [13] 6.73 µM

O=C(O)c1cc(Oc2ccc(C(F)(F)F)cc2Cl)ccc1[N+](=O)[O-]
inactive: [1] | [2] | [3] | [4] | [5] | [6] | [7] | [8] | [9] | [11] | [13] | [14] | [15] | [16] | [17]
active: [12] 9.8 µM

CCC(CC)Nc1c([N+](=O)[O-])cc(C)c(C)c1[N+](=O)[O-]
inactive: [1] | [2] | [3] | [5] | [9] | [10] | [17]
active: [4] 31.2 µM | [6] 36.6 µM | [7] 22.4 µM | [8] 36.2 µM | [11] 20 µM | [12] 13.7 µM | [13] 28.5 µM | [14] 35.6 µM | [15] 20 µM | [16] 15.5 µM

Nc1c(Cl)cc([N+](=O)[O-])cc1Cl
inactive: [1] | [2] | [3] | [4] | [5] | [6] | [7] | [9] | [10] | [11] | [12] | [13] | [14] | [15] | [16] | [17]
active: [8] 28.8 µM

FC(F)C(F)(F)OCC(Cn1cncn1)c1ccc(Cl)cc1Cl (centres undefined)
active: [7] 23.2 µM | [8] 26.9 µM | [18] 20 µM | [12] 39 µM | [13] 33.7 µM | [17] 31.7 µM
inactive: [2] | [4] | [5] | [6] | [9] | [11] | [14] | [15] | [16]

CCCCSP(=O)(SCCCC)SCCCC
inactive: [2] | [3] | [5] | [9] | [10] | [11] | [13] | [17]
active: [4] 28.1 µM | [6] 26 µM | [7] 16.7 µM | [8] 27.7 µM | [19] 31.9 µM | [12] 13.7 µM | [14] 20 µM | [15] 14.7 µM | [16] 5.35 µM

CCCCN(CC)c1c([N+](=O)[O-])cc(C(F)(F)F)cc1[N+](=O)[O-]
inactive: [2] | [4] | [5] | [6] | [7] | [9] | [10] | [11] | [13] | [14] | [15] | [16] | [17]
active: [8] 20 µM | [12] 39 µM
